SMILES strings stand for the structures. Unmarked numbers belong to inactive results. For part of these data: Potency and affinity values are given separately. Active and inactive are the calls of the source. Unless noted, the rule behind the calls is not given here.

For 18 compounds, growth inhibition, inhibition and outcome results are on record in PubChem BioAssay.

The nature of assay [1]: antimalarial activity against Dd2 strain (AID 2302;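 active = growth inhibition above 50% at the single 2 µM test dose, taken to imply half-maximal potency below 2 µM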;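 note: 0% = DMSO untreated growth and 100% = chloroquine plus artemisinin killed control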). The conditions noted are these: P. falciparum Dd2 in RBCs, LDH growth readout, 72 h; at 2 µM; hits give high values.
Assay [2] is described as follows: HepG2 cytotoxicity, primary screen, cytotoxicity control for P. falciparum antimalarial project, cell-based, ATP luminescence (AID 2303;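 active = inhibition above 50%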;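 note: 0% = DMSO wells and 100% = digitonin-killed cells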). Conditions: HepG2 viability, 24-48 h, at 10 µM, hits give high values.
The target in assay [3] is L-lactate dehydrogenase (Plasmodium falciparum (isolate CDC / Honduras)) (UniProt Q27743). Briefly: PfLDH activity inhibition – cell lysate, 3D7 strain, counter-screen for P. falciparum growth inhibition project (AID 2304).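 Note: 0% = vehicle and 100% = reference inhibitor.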 The conditions noted are these: P. falciparum 3D7 crude extract, LDH APAD/NBT absorbance; at 2 µM; hits give high values.
Sequence of L-lactate dehydrogenase (Plasmodium falciparum (isolate CDC / Honduras)) (Q27743 whole entry, looked up): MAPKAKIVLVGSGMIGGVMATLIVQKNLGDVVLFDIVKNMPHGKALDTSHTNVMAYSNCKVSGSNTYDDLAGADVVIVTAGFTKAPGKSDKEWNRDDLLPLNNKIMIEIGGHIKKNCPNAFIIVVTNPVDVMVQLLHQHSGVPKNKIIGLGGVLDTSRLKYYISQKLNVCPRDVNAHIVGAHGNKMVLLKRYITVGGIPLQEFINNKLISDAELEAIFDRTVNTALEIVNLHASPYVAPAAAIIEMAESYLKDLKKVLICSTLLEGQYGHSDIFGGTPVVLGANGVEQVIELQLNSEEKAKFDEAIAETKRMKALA
The nature of assay [4]: inhibition of 3D7 malaria parasite growth – strain 3D7 (AID 2306).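 Note: 0% = DMSO wells and 100% = chloroquine plus artemisinin control wells.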 Conditions: P. falciparum 3D7 erythrocytic growth, LDH absorbance, 72 h; at 2 µM; hits give high values.
Assay [5] addresses Calcium-dependent protein kinase 1 (Plasmodium falciparum (isolate 3D7)) (UniProt P62344). Briefly: PfCDPK1 kinase inhibitors, biochemical, TCAMS library (AID 1159585; cut-off not given, nearly all actives have IC50 up to about 0.98 µM;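 note: inhibitors leave more ATP so luminescence rises with inhibition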). Conditions: recombinant PfCDPK1, Kinase-Glo ATP depletion luminescence.
The target in assay [6] is Plasmodium falciparum protein kinase 6 (PK6, PF3D7_1337100) (UniProt Q8IDW1). Briefly: PfPK6 kinase inhibitors, biochemical, TCAMS library (AID 1159586). Conditions: recombinant PfPK6, Kinase-Glo ATP depletion luminescence.
Sequence of Plasmodium falciparum protein kinase 6 (PK6, PF3D7_1337100) (Q8IDW1 1-305): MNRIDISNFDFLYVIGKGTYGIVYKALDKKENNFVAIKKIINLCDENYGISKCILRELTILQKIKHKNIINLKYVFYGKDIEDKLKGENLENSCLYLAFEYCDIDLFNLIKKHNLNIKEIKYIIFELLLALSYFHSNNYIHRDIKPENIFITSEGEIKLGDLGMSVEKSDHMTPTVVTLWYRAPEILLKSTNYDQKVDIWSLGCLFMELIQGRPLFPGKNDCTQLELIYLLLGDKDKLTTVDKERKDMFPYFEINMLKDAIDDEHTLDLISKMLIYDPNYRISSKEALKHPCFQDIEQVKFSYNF
The target in assay [7] is Protein kinase 7 (PK7), Plasmodium falciparum 3D7 (PF3D7_0213400) (UniProt Q7YTF7). Briefly: inhibition of Plasmodium PK7 catalytic activity – biochemical, TCAMS antimalarial set, Kinase-Glo luminescence (AID 1159587). The conditions noted are these: recombinant PfPK7, Kinase-Glo ATP depletion luminescence.
Sequence of Protein kinase 7 (PK7), Plasmodium falciparum 3D7 (PF3D7_0213400) (Q7YTF7 1-343): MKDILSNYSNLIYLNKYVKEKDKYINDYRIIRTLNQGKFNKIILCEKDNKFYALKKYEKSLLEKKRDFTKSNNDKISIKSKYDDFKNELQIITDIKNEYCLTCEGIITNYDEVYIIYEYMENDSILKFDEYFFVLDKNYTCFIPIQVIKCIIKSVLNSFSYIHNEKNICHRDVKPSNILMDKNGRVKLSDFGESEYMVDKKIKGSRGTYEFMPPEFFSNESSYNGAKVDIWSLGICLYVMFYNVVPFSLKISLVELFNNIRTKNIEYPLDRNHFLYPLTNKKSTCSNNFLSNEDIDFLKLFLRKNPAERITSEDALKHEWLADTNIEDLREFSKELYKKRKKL
The target of assay [8] is Calcium-dependent protein kinase 4 (Plasmodium falciparum (isolate 3D7)) (UniProt Q8IBS5). Kind of assay: PfCDPK4 kinase inhibitors, biochemical, TCAMS library (AID 1159588; cut-off not given, nearly all actives have IC50 up to about 0.91 µM). Conditions: recombinant PfCDPK4, Kinase-Glo ATP depletion luminescence.
Sequence of Calcium-dependent protein kinase 4 (Plasmodium falciparum (isolate 3D7)) (Q8IBS5 whole entry, looked up): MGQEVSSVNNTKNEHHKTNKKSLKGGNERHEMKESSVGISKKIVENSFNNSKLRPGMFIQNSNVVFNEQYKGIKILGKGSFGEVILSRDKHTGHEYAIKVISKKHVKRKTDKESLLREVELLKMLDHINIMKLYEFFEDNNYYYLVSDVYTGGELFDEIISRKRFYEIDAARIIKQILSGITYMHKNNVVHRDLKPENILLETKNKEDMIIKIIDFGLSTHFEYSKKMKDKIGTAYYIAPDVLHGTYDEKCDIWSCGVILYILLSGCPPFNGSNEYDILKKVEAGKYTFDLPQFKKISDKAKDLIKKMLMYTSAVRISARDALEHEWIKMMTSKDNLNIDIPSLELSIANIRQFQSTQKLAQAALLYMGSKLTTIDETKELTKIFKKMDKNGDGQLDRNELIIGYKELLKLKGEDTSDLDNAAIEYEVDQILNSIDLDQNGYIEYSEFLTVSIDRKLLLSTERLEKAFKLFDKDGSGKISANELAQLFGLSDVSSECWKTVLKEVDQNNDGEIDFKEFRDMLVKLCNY

Sequence of Calcium-dependent protein kinase 1 (Plasmodium falciparum (isolate 3D7)) (P62344 whole entry, looked up): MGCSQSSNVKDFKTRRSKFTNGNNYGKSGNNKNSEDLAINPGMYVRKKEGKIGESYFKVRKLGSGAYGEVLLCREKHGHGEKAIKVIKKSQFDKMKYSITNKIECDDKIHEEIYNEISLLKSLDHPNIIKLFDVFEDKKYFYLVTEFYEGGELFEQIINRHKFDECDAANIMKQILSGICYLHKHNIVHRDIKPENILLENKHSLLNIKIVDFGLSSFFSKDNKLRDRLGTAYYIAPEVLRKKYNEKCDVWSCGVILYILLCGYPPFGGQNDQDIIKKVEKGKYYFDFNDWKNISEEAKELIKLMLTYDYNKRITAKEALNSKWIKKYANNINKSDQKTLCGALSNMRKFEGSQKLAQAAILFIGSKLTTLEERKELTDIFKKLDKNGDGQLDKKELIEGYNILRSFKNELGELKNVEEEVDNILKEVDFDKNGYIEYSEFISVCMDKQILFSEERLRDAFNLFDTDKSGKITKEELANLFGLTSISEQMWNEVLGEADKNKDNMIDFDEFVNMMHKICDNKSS

Take `N#Cc1cccc(-c2nc(NCc3cccc(C(F)(F)F)c3)nn2-c2cccc(C(F)(F)F)c2)c1`: the growth inhibition was 88% (active) in assay [1] and 94% (active) in assay [4]. Further, the inhibition is 12% in assay [2] and 3% in assay [3]. In addition, the result in assay [5], in assay [6], in assay [7] and in assay [8] was inactive.

Turning to `CC(C)(C)Oc1ccc(CC2NC3(C(=O)N(Cc4ccc(C(C)(C)C)cc4)c4ccccc43)C3C(=O)N(c4ccc(Br)cc4)C(=O)C23)cc1` (centres undefined), the growth inhibition in assay [1] and in assay [4] was 94% (active) in each case. In addition, the inhibition in assay [2] is 24%; in assay [3], 0%. In addition, the outcome in assay [5], in assay [6], in assay [7] and in assay [8] was inactive.

In the case of `C[C@H](Cc1ccc(Oc2ccc(C[C@@H](C)NC[C@H](O)c3cccc(Cl)c3)cc2)cc1)NC[C@H](O)c1cccc(Cl)c1`, the values for the growth inhibition in assay [1] and in assay [4] were 96% (active) and 100% (active), respectively. For the same compound, the inhibition in assay [2] is 99% (active); in assay [3], -3%. Besides, the outcome in assay [5], in assay [6], in assay [7] and in assay [8] was inactive.

As to `COC(=O)c1ccc2nc(-c3ccc(/C=C/C(=O)NC4CCN(Cc5ccccc5)CC4)cc3)[nH]c2c1`, the growth inhibition was 88% (active) in assay [1] and 100% (active) in assay [4]. Moreover, the inhibition is 12% in assay [2] and -5% in assay [3]. Further, the result in assay [5], in assay [6], in assay [7] and in assay [8] was inactive.

`Cc1ccc(CON2C(N)=NC(N)=NC23CCCCC3)c2ccccc12`: the growth inhibition in assay [1] is 56% (active); in assay [4], 98% (active). The inhibition in assay [2] is 57% (active); in assay [3], -8%. Moreover, the outcome in assay [5], in assay [6], in assay [7] and in assay [8] was inactive.

With `Cc1cc(O)c(CN(C)Cc2ccc(N(C)C)cc2)cc1C(C)C`, the growth inhibition in assay [1] is 98% (active); in assay [4] it was 100% (active). For the same compound, the results for the inhibition in assay [2] and in assay [3] were 3% and -1%, respectively. The outcome in assay [5], in assay [6], in assay [7] and in assay [8] was inactive.

Consider `Cc1cc(N[C@@H](CC(C)C)C(=O)NCCOc2ccccc2)nc(NCCc2ccccc2)n1`, for which the growth inhibition in assay [1] was 29%; in assay [4], 94% (active). Besides, the inhibition in assay [2] is 13%; in assay [3] it was -1%. Further, the result in assay [5], in assay [6], in assay [7] and in assay [8] was inactive.

For `O=C(Nc1ccc(N2CCN(Cc3c[nH]c4cc(F)ccc34)CC2)cc1)c1ccccc1-c1ccc(C(F)(F)F)cc1`, the growth inhibition in assay [1] was 7%; in assay [4], 85% (active). Moreover, the inhibition was 20% in assay [2] and 9% in assay [3]. Besides, the result in assay [5], in assay [6], in assay [7] and in assay [8] was inactive.

As to `c1cc(-c2ccc(CNCc3ccsc3)cc2)cc(-c2nc3ccccc3[nH]2)c1`, the growth inhibition in assay [1] was 82% (active); in assay [4] it was 101% (active). The inhibition in assay [2] was 46%; in assay [3], 2%. Besides, the result in assay [5], in assay [6], in assay [7] and in assay [8] was inactive.

For `N[C@@H](Cc1cc(I)c(Oc2ccc(O)c(Cl)c2)c(I)c1)C(=O)O`, the growth inhibition was -3% in assay [1] and 96% (active) in assay [4]. In addition, the inhibition in assay [2] was -4%; in assay [3] it was -2%. In addition, the result in assay [5], in assay [6], in assay [7] and in assay [8] was inactive.

For the compound `COc1ccc2nccc(NN=Cc3ccc(N(C)C)cc3)c2c1`, the growth inhibition was 95% (active) in assay [1] and 101% (active) in assay [4]. The results for the inhibition in assay [2] and in assay [3] were 4% and -6%, respectively. Moreover, the outcome in assay [5], in assay [6], in assay [7] and in assay [8] was inactive.

With `COc1ccc(C=C2SC(=O)NC2=Nc2ccccc2)c(OC)c1`, the growth inhibition was 89% (active) in assay [1] and 91% (active) in assay [4]. The inhibition in assay [2] is 51% (active); in assay [3] it was -3%. Further, the result in assay [5], in assay [6], in assay [7] and in assay [8] was inactive.

As to `COc1ccc2nccc([C@@H](O)CN3CCC(NC[C@H](Cc4ccccc4)NC(=O)OC(C)(C)C)CC3)c2c1`, the values for the growth inhibition in assay [1] and in assay [4] were 86% (active) and 98% (active), respectively. Besides, the inhibition in assay [2] was 18%; in assay [3], 6%. In addition, the outcome in assay [5], in assay [6], in assay [7] and in assay [8] was inactive.

Consider `CC(C)(C)c1cc(C(=O)N2CCN(c3ncccc3C(F)(F)F)CC2)n(Cc2ccccc2)n1`, for which the growth inhibition is 99% (active) in assay [1] and 100% (active) in assay [4]. Besides, the inhibition was -8% in assay [2] and 1% in assay [3]. Moreover, the outcome in assay [5], in assay [6], in assay [7] and in assay [8] was inactive.

`COc1ccccc1CCNc1ncc(F)c(N[C@@H](Cc2ccccc2)C(=O)NCCc2ccccc2)n1`: the results for the growth inhibition in assay [1] and in assay [4] were 83% (active) and 90% (active), respectively. Further, the inhibition in assay [2] is 7%; in assay [3] it was -2%. Moreover, the result in assay [5], in assay [6], in assay [7] and in assay [8] was inactive.

In the case of `COc1ccc(Cn2c(Nc3cccc(C(F)(F)F)c3)nc3cc(C(=O)NC(C)C)cnc32)cc1Cl`, the growth inhibition is 81% (active) in assay [1] and 85% (active) in assay [4]. Further, the inhibition was -6% in assay [2] and 1% in assay [3]. In addition, the outcome in assay [5], in assay [6], in assay [7] and in assay [8] was inactive.

Turning to `Cc1ccc(NC(=O)c2cc([N+](=O)[O-])ccc2NCc2cccnc2)cc1Cl`, the growth inhibition was 58% (active) in assay [1] and 86% (active) in assay [4]. Moreover, the inhibition in assay [2] was 9%; in assay [3], -5%. For the same compound, the result in assay [5], in assay [6], in assay [7] and in assay [8] was inactive.

Regarding `CC(C)c1ncc(-c2ccncc2)c(C2CCC(CNC(=O)c3cccnc3)CC2)n1` (centres undefined), the values for the growth inhibition in assay [1] and in assay [4] were 88% (active) and 89% (active), respectively. Moreover, the results for the inhibition in assay [2] and in assay [3] were -14% and 1%, respectively. In addition, the result in assay [5], in assay [6], in assay [7] and in assay [8] was inactive.
